Consider 15 compounds from PubChem BioAssay (Tox21).

Experiment [1] can be described thus: qHTS assay to identify small molecule antagonists of the peroxisome proliferator-activated receptor gamma (PPARg) signaling pathway - cell viability counter screen (AID 743194). Note: nearly all actives have a fitted effect of over 55% in size. Note: potency is the fitted concentration of half-maximal effect. The procedure, abridged:
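PPARg-UAS-bla HEK293H cells were plated, rested 5 h at 37 C, then treated with compounds plus rosiglitazone (50 nM final) for 17 h at 37 C; viability was then read by CellTiter-Glo luminescence after 30 min at room temperature.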

Experiment [2] in a line: qHTS assay for small molecule agonists of the antioxidant response element (ARE) signaling pathway - cell viability counter screen (AID 743203; calls by dose curve; note: nearly all actives have a fitted effect of over 55% in size; note: potency is the fitted concentration of half-maximal effect). A digest of the protocol: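 HepG2 cells carrying ARE-driven beta-lactamase; 2,000 cells/well; 5 hrs plating; compound pinned from DMSO; 16 hrs 37C/5% CO2; CellTiter-Glo added; 30 min RT; luminescence.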
Experiment [3] in a line: qHTS assay for small molecule activators of the heat shock response signaling pathway - cell viability counter screen (AID 743209). Note: nearly all actives have a fitted effect of over 50% in size. Note: potency is the fitted concentration of half-maximal effect. The procedure, abridged: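 Luminescence from CellTiter-Glo, added after the beta-lactamase FRET read, gave the viability signal. Cells were HSE-bla HeLa treated with DMSO-dissolved compounds for 5 h at 37 C following overnight plating.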
Experiment [4] can be described thus: qHTS assay to identify small molecule agonists of the peroxisome proliferator-activated receptor delta (PPARd) signaling pathway - cell viability counter screen (AID 743211). Note: nearly all actives have a fitted effect of over 55% in size. Note: potency is the fitted concentration of half-maximal effect. A digest of the protocol:
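Viability was measured as CellTiter-Glo luminescence (30 min, room temperature) in the same wells as the beta-lactamase readout. GeneBLAzer PPARd UAS-bla HEK293H cells received compound after 5 h plating and were incubated 17 h at 37 C.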

For experiment [5], the target named is Peroxisome proliferator-activated receptor delta (Homo sapiens) (UniProt Q03181). In words: qHTS assay to identify small molecule agonists of the peroxisome proliferator-activated receptor delta (PPARd) signaling pathway (AID 743212; calls by dose curve; note: potency is the fitted concentration of half-maximal effect). A digest of the protocol: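 A PPARd-bla HEK293H line with beta-lactamase under an Upstream Activator Sequence is treated with compounds at 37 C. Substrate loading for 2 h at room temperature precedes the fluorescence measurement.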
Sequence of Peroxisome proliferator-activated receptor delta (Homo sapiens) (Q03181 whole entry, looked up): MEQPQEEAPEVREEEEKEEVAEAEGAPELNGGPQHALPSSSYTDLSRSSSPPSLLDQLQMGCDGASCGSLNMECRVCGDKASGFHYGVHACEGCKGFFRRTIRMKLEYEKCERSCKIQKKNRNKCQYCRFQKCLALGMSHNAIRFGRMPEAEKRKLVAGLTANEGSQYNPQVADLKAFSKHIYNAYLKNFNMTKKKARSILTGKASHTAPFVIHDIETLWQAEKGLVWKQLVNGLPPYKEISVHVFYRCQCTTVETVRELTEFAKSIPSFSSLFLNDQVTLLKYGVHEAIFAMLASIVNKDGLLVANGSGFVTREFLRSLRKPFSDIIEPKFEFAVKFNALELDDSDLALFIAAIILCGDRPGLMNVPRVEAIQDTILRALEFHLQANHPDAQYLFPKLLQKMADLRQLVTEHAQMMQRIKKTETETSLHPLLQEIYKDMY

A short description of experiment [6]: qHTS assay to identify small molecule antagonists of the peroxisome proliferator-activated receptor delta (PPARd) signaling pathway - cell viability counter screen (AID 743213). Note: nearly all actives have a fitted effect of over 50% in size. Note: potency is the fitted concentration of half-maximal effect. The procedure, abridged: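 Luminescence from CellTiter-Glo, added after the bla read and incubated 30 min at room temperature, gives viability of HEK293H PPARd-bla cells exposed to compounds for 17 h at 37 C with 300 nM L165041.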

Experiment [7] deals with Peroxisome proliferator-activated receptor delta (Homo sapiens) (UniProt Q03181). In words: qHTS assay to identify small molecule antagonists of the peroxisome proliferator-activated receptor delta (PPARd) signaling pathway (AID 743215; active = well fitted inhibition curve with a large enough effect in the signal ratio in the repeat runs, not every such curve was filed as active; the % refers to the signal ratio;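 note: cells stimulated with agonist L165041 at 300 nM final during compound exposure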; note: potency is the fitted concentration of half-maximal effect). A digest of the protocol:
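Read-out is beta-lactamase FRET fluorescence, measured 2 h after substrate addition at room temperature. Beforehand, UAS-bla HEK293H cells carrying the PPARd reporter were exposed to compounds with L165041 at 300 nM final for 17 h at 37 C.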

A short description of experiment [8]: qHTS assay to identify small molecule agonists of the farnesoid-X-receptor (FXR) signaling pathway - cell viability counter screen (AID 743218). Note: nearly all actives have a fitted effect of over 45% in size. Note: potency is the fitted concentration of half-maximal effect. A digest of the protocol:
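HEK 293T FXR-bla cells; 5 h pre-incubation, 16 h compound exposure at 37 C; LiveBLAzer substrate 2 h RT, then CellTiter-Glo 30 min RT, luminescence.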

Experiment [9] in a line: qHTS assay to identify small molecule antagonists of the farnesoid-X-receptor (FXR) signaling pathway - cell viability counter screen (AID 743221; active = well fitted cell-killing curve with a large enough effect in the repeat runs, not every such curve was filed as active; note: nearly all actives have a fitted effect of over 50% in size). The procedure, abridged:
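Cytotoxicity counter screen run in the FXR-bla reporter wells: HEK 293T cells exposed to compound with 50 uM (final) chenodeoxycholic acid for 16 h, 37 C, then viability measured by CellTiter-Glo luminescence after 30 min, room temperature.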

The target in experiment [10] is Vitamin D3 receptor (Homo sapiens) (UniProt P11473). In words: qHTS assay to identify small molecule agonists of the vitamin D receptor (VDR) signaling pathway (AID 743222; calls by dose curve). A digest of the protocol:
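VDR-bla cells, 2,000/well; 4 h preincubation 37C; cpd (DMSO) 16 h; LiveBLAzer B/G substrate 2 h RT; fluorescence intensity read.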

Experiment [11] is described as follows: qHTS assay to identify small molecule that activate the aryl hydrocarbon receptor (AhR) signaling pathway - cell viability counter screen (AID 743086).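 Note: HepG2 liver cells carrying the AhR DRE luciferase reporter; series mostly up to about 70 µM; nearly all actives have a fitted effect of over 45% in size.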 The procedure, abridged: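 HepG2-AhR-luc (HG2L7.5c1) cells, 4000/well, were preincubated 5 h at 37C, exposed to compound in qHTS format for 24 hr at 37C, then given CellTiter-Fluor for 30 min; viability was read as fluorescence in the reporter wells.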

The target of experiment [12] is Peroxisome proliferator-activated receptor gamma (Homo sapiens) (UniProt P37231). In words: qHTS assay to identify small molecule antagonists of the peroxisome proliferator-activated receptor gamma (PPARg) signaling pathway (AID 743191; calls by dose curve; note: nearly all actives have a fitted effect of over 30% in size; note: potency is the fitted concentration of half-maximal effect). A digest of the protocol: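 GeneBLAzer PPARg UAS-bla HEK293H cells carrying a UAS-driven beta-lactamase reporter were plated at 3000 cells/well, preincubated 5 h at 37C, then given compound for 17 h at 37C; LiveBLAzer B/G FRET substrate was read after 1 h at room temperature.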
Sequence of Peroxisome proliferator-activated receptor gamma (Homo sapiens) (P37231 whole entry, looked up): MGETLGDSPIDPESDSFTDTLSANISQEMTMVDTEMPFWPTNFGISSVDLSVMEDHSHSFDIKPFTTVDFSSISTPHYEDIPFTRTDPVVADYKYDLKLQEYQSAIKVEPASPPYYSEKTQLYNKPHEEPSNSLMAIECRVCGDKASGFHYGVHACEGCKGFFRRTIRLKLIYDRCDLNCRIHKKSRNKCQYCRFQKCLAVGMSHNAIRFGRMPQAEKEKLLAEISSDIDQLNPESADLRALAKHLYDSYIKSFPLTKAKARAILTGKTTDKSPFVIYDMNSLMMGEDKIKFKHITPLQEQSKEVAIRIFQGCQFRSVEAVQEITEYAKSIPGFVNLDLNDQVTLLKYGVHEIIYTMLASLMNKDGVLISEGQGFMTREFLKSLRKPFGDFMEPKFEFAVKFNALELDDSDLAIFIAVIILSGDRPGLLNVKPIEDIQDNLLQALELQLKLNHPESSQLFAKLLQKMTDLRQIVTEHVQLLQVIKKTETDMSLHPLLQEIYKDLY

Experiment [13] can be described thus: qHTS assay for small molecule agonists of the antioxidant response element (ARE) signaling pathway (AID 743202; active = well fitted activation curve with a large enough effect in the signal ratio in the repeat runs, not every such curve was filed as active; the % refers to the signal ratio; note: potency is the fitted concentration of half-maximal effect). The procedure, abridged:
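Compounds delivered in DMSO to ARE-bla HepG2 cells (2,000 cells/well, pre-incubated 5 h) and left 16 h at 37 C. LiveBLAzer B/G FRET substrate then added for 2 h at RT before fluorescence reading.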

Experiment [14] concerns the target Bile acid receptor (Homo sapiens) (UniProt Q96RI1). In words: qHTS assay to identify small molecule antagonists of the farnesoid-X-receptor (FXR) signaling pathway (AID 743217; active = well fitted inhibition curve with a large enough effect in the signal ratio in the repeat runs, not every such curve was filed as active; the % refers to the signal ratio). The procedure, abridged: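 HEK 293T FXR-UAS-bla, 5000 cells/well; compound + CDCA 50 uM final; 16 h, 37 °C; B/G FRET substrate 2 h RT; fluorescence.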
For experiment [15] the target is unchanged. In words: qHTS assay to identify small molecule agonists of the farnesoid-X-receptor (FXR) signaling pathway (AID 743220; active = well fitted activation curve with a large enough effect in the signal ratio in the repeat runs, not every such curve was filed as active; the % refers to the signal ratio; note: potency is the fitted concentration of half-maximal effect). A digest of the protocol: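 Beta-lactamase reporter under UAS control in GeneBLAzer FXR HEK 293T cells (5000/well) measured with LiveBLAzer FRET substrate after 2 h at room temperature. Compound exposure lasted 16 h at 37C.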
Experiment [16] can be described thus: qHTS assay for small molecule activators of the heat shock response signaling pathway (AID 743210; active = well fitted activation curve with a large enough effect in the signal ratio in the repeat runs, with a control signal flat, not every such curve was filed as active; the % refers to the signal ratio;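 note: HeLa cells with beta-lactamase reporter driven by heat shock elements; series mostly up to about 63 µM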). The procedure, abridged: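 Reporter gene assay: HeLa cells stably bearing an HSE-bla construct, compound treatment 5 h at 37 C, LiveBLAzer substrate 2.5 h at RT, fluorescence intensity.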
Experiment [17] concerns the target Vitamin D3 receptor (Homo sapiens) (UniProt P11473). In words: qHTS assay to identify small molecule antagonists of the vitamin D receptor (VDR) signaling pathway (AID 743223; active = well fitted inhibition curve with a large enough effect in the signal ratio in the repeat runs, not every such curve was filed as active; the % refers to the signal ratio). The procedure, abridged: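 Antagonist mode: compound added to VDR-bla cells alongside agonist 1alpha,25-dihydroxyvitamin D3 (3 nM final), incubation 16 h at 37C. Read-out is LiveBLAzer FRET fluorescence, 2 h at room temperature.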

Values joined by “and” are separate entries in the source; they are usually repeats but may differ in a detail not shown here. Equal values may be shown once. Records with an inconclusive call do not appear. Where a structure was tested more than once in an assay, its records may differ in their call. Active and inactive are the calls of the source. Unless noted, calls come from the whole dose curve; as a rule, active = well fitted curve in the direction sought with a large enough effect in the repeat runs; inconclusive = weak or mixed curves; inactive = no such curve, though single readings can be large; an effect the other way counts as inactive or inconclusive.

Sequence of Vitamin D3 receptor (Homo sapiens) (P11473 whole entry, looked up): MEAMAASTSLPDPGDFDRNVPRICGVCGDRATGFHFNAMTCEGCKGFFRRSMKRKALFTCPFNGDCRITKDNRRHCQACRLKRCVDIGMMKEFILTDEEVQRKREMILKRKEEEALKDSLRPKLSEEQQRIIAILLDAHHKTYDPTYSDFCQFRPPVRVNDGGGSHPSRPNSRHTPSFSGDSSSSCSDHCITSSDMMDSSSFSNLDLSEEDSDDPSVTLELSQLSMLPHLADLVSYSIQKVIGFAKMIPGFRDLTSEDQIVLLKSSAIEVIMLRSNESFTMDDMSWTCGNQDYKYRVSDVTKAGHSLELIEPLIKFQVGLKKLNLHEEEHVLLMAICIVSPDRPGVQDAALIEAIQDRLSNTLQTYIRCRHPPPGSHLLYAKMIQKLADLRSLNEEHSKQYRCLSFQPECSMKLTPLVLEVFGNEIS
Sequence of Bile acid receptor (Homo sapiens) (Q96RI1 whole entry, looked up): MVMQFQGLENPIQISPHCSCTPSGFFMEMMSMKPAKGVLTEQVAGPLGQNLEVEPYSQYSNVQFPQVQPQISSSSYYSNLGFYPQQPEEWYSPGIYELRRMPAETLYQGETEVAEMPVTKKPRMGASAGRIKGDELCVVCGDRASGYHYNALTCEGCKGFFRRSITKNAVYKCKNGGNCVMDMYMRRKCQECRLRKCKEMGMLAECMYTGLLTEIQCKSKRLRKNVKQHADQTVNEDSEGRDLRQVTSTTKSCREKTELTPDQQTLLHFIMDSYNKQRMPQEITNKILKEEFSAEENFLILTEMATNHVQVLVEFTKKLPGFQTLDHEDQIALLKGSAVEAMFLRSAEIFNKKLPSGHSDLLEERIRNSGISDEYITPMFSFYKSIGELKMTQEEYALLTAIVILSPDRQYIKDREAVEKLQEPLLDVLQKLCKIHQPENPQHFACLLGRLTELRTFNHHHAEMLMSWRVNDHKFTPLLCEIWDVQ

For `COC(=O)C1=C(C)NC(C)=C(C(=O)OCCc2ccc(N3CCN(C(c4ccccc4)c4ccccc4)CC3)cc2)C1c1cccc([N+](=O)[O-])c1` (stereo unspecified), the Potency entry in [1], in experiment [2], in [3], in [4], in [5] and in experiment [6] was “inactive” throughout. The Potency result in experiment [7], in experiment [8], in experiment [9] and in experiment [10] was “inactive” each time.

Turning to `CCCCC(CC)COC(=O)c1ccccc1C(=O)O` (stereo unspecified), the Potency result in experiment [11], in experiment [1], in [2] and in experiment [9] was “inactive” each time. Also, the Potency in experiment [5] was 49.9 µM (active).

In the case of `Nc1cc(C(F)(F)F)ccc1S`, the Potency entry in experiment [12], in experiment [1], in experiment [13], in experiment [2], in experiment [3] and in [8] was “inactive” each time. Further, the Potency entry in experiment [9] and in experiment [10] was “inactive” each time.

As for `CC1(C)CCC(C)(C)c2cc(C(=O)Nc3ccc(C(=O)O)cc3)ccc21`, the Potency entry in [12], in experiment [1], in experiment [13], in experiment [2], in experiment [4] and in [5] was “inactive” throughout. Further, the Potency entry in experiment [7], in experiment [14], in experiment [8] and in experiment [9] was “inactive” each time. Also, in experiment [15], the Potency was 43.6 µM (active).

Take `CCC(CN)=C(c1ccccc1)c1ccccc1`: the Potency result in experiment [1], in experiment [13], in experiment [2], in experiment [3], in experiment [16] and in experiment [5] was “inactive” each time. Further, the Potency entry in [10] and in experiment [17] was “inactive” each time. Besides, the values for the Potency in experiment [4], in [6] and in experiment [8] were 29.8 µM (active), 13.3 µM (active) and 23.7 µM (active), respectively.

On to `CC[C@@]1(O)C(=O)OCc2c1cc1n(c2=O)Cc2c-1nc1ccccc1c2/C=N/OC(C)(C)C`, for which the Potency in [2] was 0.335 µM (active); in experiment [3] it was 0.473 µM (active); in [4] it was 11.9 µM (active); in experiment [8] it was 13.3 µM (active).

Take `CCCCCCCC(=O)[O-].CCCCCCCC(=O)[O-].[Zn+2]`: the Potency entry in [12], in experiment [1], in [13], in experiment [2], in experiment [3] and in experiment [16] was “inactive” in each case. In addition, the Potency entry in experiment [4], in [6], in [8], in experiment [9] and in experiment [10] was “inactive” each time.

As for `CN(C)[C@@H]1C(=O)C(C(N)=O)=C(O)[C@@]2(O)C(=O)C3=C(O)c4c(O)cccc4C[C@H]3C[C@@H]12`, the Potency entry in experiment [1], in [2], in experiment [3], in [4], in [8] and in experiment [9] was “inactive” each time.

Turning to `Cc1ccc(O)c2ncccc12`, the Potency in [13] was 4.22 µM (active); in experiment [4], 0.841 µM (active). Moreover, the Potency result in experiment [15] was “inactive”.

On to `Nc1ccc2c3c(cccc13)-c1ccccc1-2`, for which the Potency in experiment [1] is 49.5 µM (active); in experiment [4], 55.5 µM (active); in experiment [6] it was 49.5 µM (active). Further, the Potency entry in experiment [2], in [3] and in [9] was “inactive” throughout.

Regarding `COC(=O)c1cc(Cl)ccc1OC`, the Potency result in experiment [12], in [1], in experiment [13], in experiment [2], in [3] and in [16] was “inactive” throughout. Besides, the Potency entry in [4], in experiment [5], in experiment [6], in experiment [7], in experiment [9] and in experiment [10] was “inactive” each time. The Potency entry in [17] was “inactive”.

On to `C/C(=C(/OCCOc1ccc(Cl)cc1)c1ccc(Cl)cc1Cl)n1ccnc1`, for which the Potency result in [12], in experiment [3], in [5], in [6], in [8] and in experiment [9] was “inactive” each time. The Potency entry in experiment [10] is “inactive”. For the same compound, the Potency in [2] was 42.2 µM (active).

As for `O=c1cc(-c2ccc(O)cc2)oc2cc(O)cc(O)c12`, the Potency in [12] was 21.9 µM (active); in experiment [3], 12.3 µM (active); in experiment [7], “inactive and 17.4 µM (active)”. In addition, the Potency result in experiment [1], in experiment [2], in experiment [16], in experiment [4], in [5] and in [6] was “inactive” each time. For the same compound, the Potency result in experiment [8] and in [9] was “inactive” in each case.

Take `CCCCCOc1ccccc1/C(=C\SC)n1ccnc1`: the Potency in experiment [12] was 29.8 µM (active). The Potency result in experiment [1], in experiment [2], in experiment [3] and in experiment [6] was “inactive” in each case.

Consider `Cc1cccc(N(C)C(=S)Oc2ccc3c(c2)C2CCC3C2)c1` (stereo unspecified), for which the Potency entry in experiment [12], in [1], in [2], in [3], in experiment [16] and in experiment [4] was “inactive” in each case. Moreover, the Potency entry in experiment [5], in [7] and in experiment [9] was “inactive” throughout.
